Data on 10 compounds can be found in PubChem BioAssay (NCI).

The structures appear in SMILES notation. The panel holds about 83,000 compounds, 20% with a hit somewhere; the sample as a whole holds those more often.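 Activity criterion: percent growth below 10, measured after cells in 96-well plates were exposed to a single compound concentration for 48 hours.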 Values without a mark were called inactive. The source made the active and inactive calls.

Common to all, as to assay: NCI-60 one-dose screen, 48 h (100 = growth as untreated, 0 = no growth, -100 = all killed)
The test system of one assay is SK-MEL-2 melanoma. The note with it: 10 µM.
The subject of another assay is EKVX NSCLC. The note with it: 10 µM.
The test system of a further assay is SN12C renal. The note with it: 10 µM.
For the next assay, the system named is UO-31 renal. Conditions: 10 µM.
A further assay concerns TK-10 renal. The note with it: 10 µM unless noted.
In the next assay the test system is ACHN renal. Conditions: 10 µM.
The subject of another assay is CCRF-CEM leukemia. The note with it: 10 µM.
Another assay deals with MOLT-4 leukemia. The note with it: 10 µM.
In a further assay the test system is SR leukemia. The note with it: 10 µM.
The test system of the next assay is RPMI-8226 leukemia. Conditions: 10 µM.
The next assay concerns OVCAR-8 ovarian. The note with it: 10 µM.
The next assay relates to OVCAR-5 ovarian. The note with it: 10 µM.
Another assay deals with IGROV1 ovarian. The note with it: 10 µM.
The next assay deals with OVCAR-3 ovarian. The note with it: 10 µM.
The next assay relates to HS 578T breast. Conditions: 10 µM.
A further assay concerns NCI/ADR-RES ovarian. The note with it: 10 µM.
In another assay the test system is CAKI-1 renal. Conditions: 10 µM.
The next assay concerns A498 renal. The note with it: 10 µM.
In a further assay the test system is OVCAR-4 ovarian. Conditions: 10 µM.
The next assay relates to SK-OV-3 ovarian. Conditions: 10 µM.

For the compound `O=[N+]([O-])c1ccc(-c2ncc(-c3ccc(Br)cc3)o2)cc1`, the growth was 99.1% in the assay on SK-MEL-2 melanoma; 101% in the assay on EKVX NSCLC; 103% with SN12C renal; 84.5% in the assay on UO-31 renal; 108% in the assay on TK-10 renal; 94.2% with ACHN renal. For the same compound, the growth in the assay on CCRF-CEM leukemia was 92.6%; in the assay on MOLT-4 leukemia, 97.6%; with SR leukemia, 124%; in the assay with RPMI-8226 leukemia, 78.8%; in the assay on OVCAR-8 ovarian it was 109%; with OVCAR-5 ovarian it was 105%. Moreover, the growth in the assay with IGROV1 ovarian was 100%; with OVCAR-3 ovarian, 129%; with HS 578T breast, 129%; in the assay with NCI/ADR-RES ovarian it was 104%.
For the compound `CCOC(=O)/C(C#N)=C/c1cccc(C)c1`, the growth is 106% in the assay with SK-MEL-2 melanoma; 98.9% with EKVX NSCLC; 103% with SN12C renal; 88.9% in the assay on UO-31 renal; 98% in the assay on TK-10 renal; 69.5% with CAKI-1 renal. Also, the growth is 101% with A498 renal; 103% in the assay on OVCAR-8 ovarian; 96.1% in the assay on OVCAR-5 ovarian; 104% with OVCAR-4 ovarian; 101% with SK-OV-3 ovarian; 106% in the assay with OVCAR-3 ovarian. Further, the growth with HS 578T breast is 107%; in the assay with NCI/ADR-RES ovarian it was 97.3%.
On to `O=c1[nH]n(-c2ccccc2)c(=O)cc1Cl`, for which the growth with SK-MEL-2 melanoma is 104%; with EKVX NSCLC, 110%; in the assay on SN12C renal, 93.3%; in the assay with UO-31 renal, 84.7%; in the assay with TK-10 renal, 102%; with CAKI-1 renal, 121%. Further, the growth is 108% in the assay with A498 renal; 106% with CCRF-CEM leukemia; 95.4% with MOLT-4 leukemia; 87.8% in the assay with SR leukemia; 97.5% in the assay with RPMI-8226 leukemia; 101% in the assay on OVCAR-8 ovarian. In addition, the growth in the assay with OVCAR-5 ovarian is 104%; in the assay with OVCAR-4 ovarian, 112%; with SK-OV-3 ovarian, 103%; in the assay with IGROV1 ovarian it was 102%; in the assay on OVCAR-3 ovarian it was 108%; with HS 578T breast, 111%. The growth in the assay with NCI/ADR-RES ovarian is 107%.
For the compound `COc1ccc(Oc2c(I)cc(CC(NC(C)=O)C(=O)O)cc2I)cc1` (stereo not drawn), the growth with SK-MEL-2 melanoma was 102%; with EKVX NSCLC, 67.9%; in the assay on SN12C renal, 83.8%; in the assay on UO-31 renal it was 71.7%; with TK-10 renal it was 113%; in the assay on CAKI-1 renal, 57.4%. Moreover, the growth in the assay on A498 renal was 79.7%; with CCRF-CEM leukemia, 78.4%; in the assay on MOLT-4 leukemia it was 60.9%; in the assay with SR leukemia, 83.1%; in the assay on RPMI-8226 leukemia, 74.3%; with OVCAR-8 ovarian it was 83.2%. Besides, the growth was 91.7% in the assay with OVCAR-5 ovarian; 89.4% in the assay with OVCAR-4 ovarian; 105% with SK-OV-3 ovarian; 106% in the assay on IGROV1 ovarian; 99% in the assay with OVCAR-3 ovarian; 95.7% in the assay on HS 578T breast. Besides, in the assay on NCI/ADR-RES ovarian, the growth is 62.4%.
With `CCOc1ccc(I)cc1`, the growth with SK-MEL-2 melanoma was 130%; with EKVX NSCLC, 105%; with SN12C renal, 97.1%; with UO-31 renal it was 89%; with TK-10 renal, 112%; in the assay on CAKI-1 renal it was 113%. The growth in the assay with A498 renal was 101%; in the assay with CCRF-CEM leukemia it was 121%; in the assay on MOLT-4 leukemia, 115%; in the assay with SR leukemia, 114%; with RPMI-8226 leukemia it was 131%; with OVCAR-8 ovarian it was 96.7%. In addition, the growth is 94% in the assay on OVCAR-5 ovarian; 110% in the assay with SK-OV-3 ovarian; 117% in the assay with IGROV1 ovarian; 116% in the assay with OVCAR-3 ovarian; 111% with HS 578T breast; 101% with NCI/ADR-RES ovarian.
As for `Cc1ccccc1N=C(c1ccccc1)C1C(=O)c2ccccc2C1=O`, the growth in the assay with SK-MEL-2 melanoma is 59.9%; with EKVX NSCLC it was 88.9%; in the assay on SN12C renal, 90.9%; in the assay on UO-31 renal, 82.5%; in the assay with ACHN renal, 88.3%; in the assay on CAKI-1 renal it was 84.6%. Besides, the growth with A498 renal was -13.7% (active); in the assay on CCRF-CEM leukemia, 65.1%; in the assay on SR leukemia, 27%; with RPMI-8226 leukemia, 59.9%; in the assay with OVCAR-8 ovarian, 97.4%; with OVCAR-5 ovarian, 103%. The growth in the assay with OVCAR-4 ovarian was 101%; in the assay on IGROV1 ovarian, 55.3%; in the assay with OVCAR-3 ovarian it was 71.9%; in the assay with HS 578T breast, 83%; with NCI/ADR-RES ovarian, 80.2%.
Take `CCOC(=O)c1coc(C(=O)OCC)c1C(=O)OCC`: the growth in the assay on SK-MEL-2 melanoma is 126%; in the assay with EKVX NSCLC, 100%; in the assay on SN12C renal, 112%; with UO-31 renal it was 96.5%; in the assay on TK-10 renal, 118%; in the assay on CAKI-1 renal it was 102%. For the same compound, the growth in the assay on A498 renal was 92.2%; in the assay with CCRF-CEM leukemia, 112%; in the assay with MOLT-4 leukemia, 98.6%; in the assay with SR leukemia, 113%; in the assay on RPMI-8226 leukemia, 126%; in the assay on OVCAR-8 ovarian, 118%. Moreover, the growth in the assay on OVCAR-5 ovarian is 114%; with OVCAR-4 ovarian it was 119%; in the assay on SK-OV-3 ovarian, 120%; in the assay with IGROV1 ovarian it was 112%; in the assay on OVCAR-3 ovarian, 111%; in the assay on HS 578T breast it was 117%. Besides, the growth in the assay with NCI/ADR-RES ovarian was 119%.
Regarding `CCN(CC)CCNc1ccc(CO)c2sc3ccccc3c(=O)c12`, the growth with SK-MEL-2 melanoma was 45.4%; in the assay with EKVX NSCLC it was 65.6%; with SN12C renal, 37.5%; in the assay on UO-31 renal, 25.5%; in the assay with TK-10 renal, 46.4%; in the assay on CAKI-1 renal, 43.2%. Moreover, the growth in the assay with A498 renal is -17.9% (active); in the assay with CCRF-CEM leukemia it was 37%; with MOLT-4 leukemia it was 8.97% (active); in the assay with RPMI-8226 leukemia, 37%; in the assay on OVCAR-8 ovarian, 31%; in the assay with OVCAR-5 ovarian, 53.3%. For the same compound, the growth is 43.6% with SK-OV-3 ovarian; 51.6% in the assay with IGROV1 ovarian; 62.8% in the assay on OVCAR-3 ovarian; 64.8% with HS 578T breast; 40.7% in the assay with NCI/ADR-RES ovarian.
As to `COc1ccc2c(NCCCCCCCCNc3c4ccccc4nc4cc(OC)ccc34)c3ccccc3nc2c1`, the growth in the assay on SK-MEL-2 melanoma was -67.3% (active); in the assay on EKVX NSCLC, -79.6% (active); with SN12C renal, -92.7% (active); in the assay on UO-31 renal, -76.2% (active); in the assay with TK-10 renal, -72.9% (active); in the assay with ACHN renal it was -100% (active). Also, the growth in the assay on A498 renal is -88.6% (active); in the assay with CCRF-CEM leukemia, -42.4% (active); in the assay with MOLT-4 leukemia, -85.7% (active); in the assay with RPMI-8226 leukemia it was -60.3% (active); with OVCAR-8 ovarian, -42.6% (active); in the assay on OVCAR-5 ovarian, -91.8% (active). The growth in the assay with OVCAR-4 ovarian was -96.6% (active); in the assay with SK-OV-3 ovarian, -100% (active); in the assay on OVCAR-3 ovarian it was -100% (active); in the assay with HS 578T breast, -45.9% (active); in the assay with NCI/ADR-RES ovarian it was 9.56% (active).
`CC1=C(/C=C/C(C)=C/C=C/C(C)=C/CO)C(C)(C)CCC1`: the growth with SK-MEL-2 melanoma is 107%; in the assay on EKVX NSCLC, 108%; with SN12C renal, 104%; in the assay with UO-31 renal, 87.3%; with TK-10 renal, 111%; with ACHN renal, 106%. Besides, the growth in the assay with A498 renal is 98%; in the assay on MOLT-4 leukemia, 97.9%; in the assay with SR leukemia, 94.8%; with OVCAR-8 ovarian, 101%; with OVCAR-5 ovarian it was 108%; with OVCAR-4 ovarian it was 112%. Also, the growth is 114% in the assay on SK-OV-3 ovarian; 117% in the assay on IGROV1 ovarian; 109% in the assay on OVCAR-3 ovarian; 105% in the assay on HS 578T breast; 103% with NCI/ADR-RES ovarian.
